The panel holds about 83,000 compounds, 20% with a hit somewhere; the sample as a whole holds those more often.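 Interpretation: 100, growth as untreated; towards 0, rising growth inhibition; 0, no net growth; 0 to -100, cell death. Compounds scoring below 10 were considered active.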 Unmarked numbers belong to inactive results. Activity calls are given as the source filed them.
Tests used:
Experiment in all cases: NCI-60 one-dose screen, 48 h (100 = growth as untreated, 0 = no growth, -100 = all killed)
SR leukemia = conditions: 10 µM unless noted
RPMI-8226 leukemia = conditions: 10 µM
OVCAR-8 ovarian = conditions: 10 µM unless noted
OVCAR-5 ovarian = conditions: 10 µM unless noted
OVCAR-4 ovarian = conditions: 10 µM unless noted
SK-OV-3 ovarian = conditions: 10 µM
IGROV1 ovarian = conditions: 10 µM unless noted
OVCAR-3 ovarian = conditions: 10 µM unless noted
HS 578T breast = conditions: 10 µM unless noted
NCI/ADR-RES ovarian = conditions: 10 µM unless noted
T-47D breast = conditions: 10 µM
BT-549 breast = conditions: 10 µM unless noted
MDA-MB-435 melanoma = conditions: 10 µM unless noted
SW-620 colon = conditions: 10 µM unless noted
MCF7 breast = conditions: 10 µM unless noted
HCT-116 colon = conditions: 10 µM unless noted
HCC-2998 colon = conditions: 10 µM unless noted
KM12 colon = conditions: 10 µM unless noted

SMILES | growth (SR leukemia) | growth (RPMI-8226 leukemia) | growth (OVCAR-8 ovarian) | growth (OVCAR-5 ovarian) | growth (OVCAR-4 ovarian) | growth (SK-OV-3 ovarian) | growth (IGROV1 ovarian) | growth (OVCAR-3 ovarian) | growth (HS 578T breast) | growth (NCI/ADR-RES ovarian) | growth (T-47D breast) | growth (BT-549 breast) | growth (MDA-MB-435 melanoma) | growth (SW-620 colon) | growth (MCF7 breast) | growth (HCT-116 colon) | growth (HCC-2998 colon) | growth (KM12 colon)
O=c1[nH]c(-c2ccccn2)nc2sc3c(c12)CCCCCC3 | 22.1% | 39.4% | 29.9% | 58.6% | 28% | 45.2% | 42.4% | 54.7% | 69.9% | 24.6% | 42.6% | 62.2% | 46.4% | 25% | 29.6% | 24.6% | 53.5% | 33.6%
CN1CCc2c(c3ccccc3c3ccccc23)C1 | 20.5% | 50.8% | 37.3% | 60% | 82.1% | 63% | 61.4% | 63.7% | 82.4% | 45% | 55.5% | 94.7% | 51.4% | 28.7% | 26.4% | 16.9% | 70% | 39.1%
CC1(C)N=C(N)N=C(N)N1c1cccc(OCCOc2cccc([N+](=O)[O-])c2)c1 | 15.9% | 52.4% | 105% | 32% | 81.3% | 70% | 29.7% | 45.3% | 82% | 107% | 83.1% | 37.8% | 17.8% | 48.6% | 29% | 10.9% | 47.6% | 22.2%
CC(=O)c1cc(C)c(OC(=O)c2ccccc2)c(C)c1 | 82.8% | 80.4% | 103% | 106% | 91.6% | 103% | 123% | 106% | 100% | 97.9% | 74.9% | 97.6% | 95.2% | 103% | 105% | 93.7% | 100% | 104%
COc1cc(/C=C/C(=O)C2=C(/C=C/c3ccc(O)c(OC)c3)NC(=O)NC2c2ccc(O)c(OC)c2)ccc1O (stereo not given) | 79% | 76.2% | 86.3% | 94.2% | 93% | 116% | 113% | 104% | 81% | 107% | 86.7% | 93.4% | 93.4% | 94.2% | 82.1% | 73.3% | 119% | 101%
CC(C)(C)CC(C)(C)N(CSc1ccc(Cl)cc1)CSc1ccc(Cl)cc1 | -32.7% (active) | -25% (active) | 44.6% | 63.4% | 50.1% | 71% | 2.44% (active) | 41.4% | 66.6% | 45.6% | 63.2% | -52.4% (active) | 46.3% | 35.9% | 31.4% | 25.5% | 65.3% | 33.5%
O=C(NCc1cccnc1)c1ccc([N+](=O)[O-])o1 | 23% | 52.8% | 4.23% (active) | -1.25% (active) | 63.9% | 32.3% | 33.7% | -4.71% (active) | -9.03% (active) | -29.1% (active) | 57% | 4.28% (active) | -19.9% (active) | -65.3% (active) | 13.9% | -4.08% (active) | -97.6% (active) | 0.0106% (active)
O=C1NC(=S)S/C1=C\c1cccc([N+](=O)[O-])c1 | 70.1% | 62.8% | 101% | 96.9% | 88.5% | 104% | 120% | 100% | 118% | 96.8% | 90.2% | 81.2% | 93.7% | 115% | 87.8% | 93.2% | 87.4% | 103%
Cc1ccc2nc(NC(=O)CSC(=S)N3CCN(Cc4ccccc4)CC3)sc2c1 | 11.1% | 8.2% (active) | 0.825% (active) | -36.3% (active) | 12.6% | -44.7% (active) | -39.8% (active) | -90.4% (active) | -0.695% (active) | 22.6% | -32.5% (active) | -55.4% (active) | -38.5% (active) | -84.7% (active) | -71.2% (active) | -54.9% (active) | – | -92.7% (active)
O=C(Nc1ccc(Cl)c(Cl)c1)OCn1ncc2ccc([N+](=O)[O-])cc21 | 76.7% | 83.4% | 89% | 77.5% | 93.6% | 86.2% | 75.5% | 85.1% | 75.4% | 84.1% | 80% | 78.5% | 94.3% | 106% | 85.9% | 80.7% | 93.8% | 86.2%
O=C(CCCCCCC(=O)Nc1ccc2c(c1)/C(=C/c1ccc[nH]1)C(=O)N2)NO | 4.1% (active) | -19.5% (active) | 11.2% | 0.698% (active) | 23.7% | 12.2% | -4.96% (active) | -57.8% (active) | 9.71% (active) | 35.7% | -0.107% (active) | 29.7% | – | -27% (active) | 17.2% | -36.8% (active) | 3.74% (active) | -14.4% (active)
COc1c(O)c2c3c(c1OC)-c1ccccc1CC3N(S(=O)(=O)c1ccc(C)cc1)CC2 (stereo not given) | 9.8% (active) | 90.9% | 53.7% | 79.2% | 71.3% | 48.9% | 65.6% | -10.4% (active) | 63% | 40% | 62% | – | -0.0173% (active) | 30% | 20.2% | 38.6% | 89.6% | 27.8%
CCCCNNC(=O)c1ccc(Br)cc1 | 40.9% | 17.8% | 25.8% | 41.1% | 73.9% | 85% | 60.1% | 68.8% | 56.8% | 23.5% | – | 78.7% | 36.5% | 32.6% | 48% | 19.5% | 61.4% | 78.1%
Cc1ccc(C(=O)Nc2ccccc2N)cc1 | 68% | 15% | 59.5% | 51.1% | 99.5% | 92.9% | 70.1% | 90.8% | 71.4% | 44.2% | – | 61.5% | 68.3% | 60% | 74.8% | 62.9% | 77.1% | 87.4%
Nc1cc2[nH]c(=O)c3ccccc3c2cc1Br | 61.9% | 76.9% | 77.6% | 60.6% | 59.2% | 87.9% | 59.6% | 72.1% | 67% | 81.7% | 20.6% | – | 95.3% | 82.9% | 24.5% | 77% | 69.5% | 78.9%
CN1CCc2c(Sc3ccc(C(=O)NO)cc3)c3ccccc3n2C1 | 12.6% | 7.63% (active) | 7.62% (active) | 27.1% | 28.3% | 62.4% | 75.6% | 42.8% | 60.2% | 75.2% | 39.7% | 76.9% | – | 19.6% | 32.5% | 3.85% (active) | 66.5% | 53.9%
O=C(CC(O)c1ccccc1)Nc1ccccn1 (stereo not given) | 86.9% | 93.8% | 100% | 104% | 97.1% | 94% | 108% | 108% | 106% | 106% | 94.1% | – | 97.9% | 109% | 103% | 97.6% | 102% | 103%
COCCOC1=C(Cl)C(=O)c2ccccc2C1=O | 0.0172% (active) | 6.59% (active) | 13.2% | 31.6% | -21.6% (active) | 87.5% | 21% | -13.3% (active) | 4.85% (active) | 20.4% | -49% (active) | -23% (active) | 4.68% (active) | -3.69% (active) | 15.4% | -13.5% (active) | – | -41.7% (active)
